Records with an inconclusive call do not appear. Calls of active or inactive are those of the source. Unless noted, calls follow the shape of the dose curve; as a rule, active = well fitted curve in the direction sought with a large enough effect in the repeat runs; inconclusive = weak or mixed curves; inactive = no such curve, though single readings can be large; an effect the other way counts as inactive or inconclusive.
What was measured:
[1] = qHTS assay to identify aromatase inhibitors - cell viability counter screen (AID 743084);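 also: cells stimulated with testosterone during compound exposure; nearly all actives have a fitted effect of over 55% in size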
[2] = target: Aryl hydrocarbon receptor (Homo sapiens) (UniProt P35869); experiment: qHTS assay to identify small molecule that activate the aryl hydrocarbon receptor (AhR) signaling pathway (AID 743085);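 also: HG2L7.5c1 human HepG2 liver cells with stably integrated DRE-driven firefly reporter; series mostly up to about 70 µM; nearly all actives have a fitted effect of over 15% in size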
Chain of Aryl hydrocarbon receptor (Homo sapiens) (P35869 whole entry, looked up): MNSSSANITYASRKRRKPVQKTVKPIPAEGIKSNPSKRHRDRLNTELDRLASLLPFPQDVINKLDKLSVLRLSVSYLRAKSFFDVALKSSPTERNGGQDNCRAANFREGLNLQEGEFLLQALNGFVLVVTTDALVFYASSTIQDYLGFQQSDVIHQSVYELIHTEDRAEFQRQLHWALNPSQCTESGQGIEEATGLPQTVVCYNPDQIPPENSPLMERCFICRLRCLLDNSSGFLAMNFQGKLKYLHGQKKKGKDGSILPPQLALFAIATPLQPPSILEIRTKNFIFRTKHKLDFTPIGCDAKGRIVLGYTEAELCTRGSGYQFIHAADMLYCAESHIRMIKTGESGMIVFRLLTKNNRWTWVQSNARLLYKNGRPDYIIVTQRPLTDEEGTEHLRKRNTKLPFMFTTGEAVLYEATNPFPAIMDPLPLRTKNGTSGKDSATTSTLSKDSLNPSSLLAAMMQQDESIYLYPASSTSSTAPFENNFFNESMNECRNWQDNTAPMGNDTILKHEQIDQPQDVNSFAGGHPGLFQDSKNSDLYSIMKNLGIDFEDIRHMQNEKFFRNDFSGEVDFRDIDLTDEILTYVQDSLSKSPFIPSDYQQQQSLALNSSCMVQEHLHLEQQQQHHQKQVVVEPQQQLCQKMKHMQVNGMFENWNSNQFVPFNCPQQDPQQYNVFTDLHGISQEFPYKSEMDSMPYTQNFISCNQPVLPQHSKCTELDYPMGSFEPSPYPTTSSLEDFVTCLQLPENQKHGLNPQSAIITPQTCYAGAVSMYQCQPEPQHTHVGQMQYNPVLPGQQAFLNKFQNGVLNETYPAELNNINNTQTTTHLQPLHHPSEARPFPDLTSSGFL
Summary of the method: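 Steps: seed HepG2-AhR-luc cells; allow 5 h at 37C; pin-transfer test compound or vehicle; incubate 24 h at 37C; add viability dye (30 min, 37C) and read fluorescence; add luciferase substrate (30 min, RT) and read luminescence.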

[3] = qHTS assay to identify small molecule that activate the aryl hydrocarbon receptor (AhR) signaling pathway - cell viability counter screen (AID 743086);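 also: HepG2 liver cells carrying the AhR DRE luciferase reporter; series mostly up to about 70 µM; nearly all actives have a fitted effect of over 45% in size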
Summary of the method: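 HepG2-AhR-luc (HG2L7.5c1) cells, 4000/well, treated 24 h at 37 C with compound; viability measured as CellTiter-Fluor fluorescence after 30 min in the same wells as the luciferase read.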

[4] = target: Peroxisome proliferator-activated receptor gamma (Homo sapiens) (UniProt P37231); experiment: qHTS assay to identify small molecule agonists of the peroxisome proliferator-activated receptor gamma (PPARg) signaling pathway (AID 743094; active = well fitted activation curve with a large enough effect in the signal ratio in the repeat runs, not every such curve was filed as active; the % refers to the signal ratio)
Chain of Peroxisome proliferator-activated receptor gamma (Homo sapiens) (P37231 whole entry, looked up): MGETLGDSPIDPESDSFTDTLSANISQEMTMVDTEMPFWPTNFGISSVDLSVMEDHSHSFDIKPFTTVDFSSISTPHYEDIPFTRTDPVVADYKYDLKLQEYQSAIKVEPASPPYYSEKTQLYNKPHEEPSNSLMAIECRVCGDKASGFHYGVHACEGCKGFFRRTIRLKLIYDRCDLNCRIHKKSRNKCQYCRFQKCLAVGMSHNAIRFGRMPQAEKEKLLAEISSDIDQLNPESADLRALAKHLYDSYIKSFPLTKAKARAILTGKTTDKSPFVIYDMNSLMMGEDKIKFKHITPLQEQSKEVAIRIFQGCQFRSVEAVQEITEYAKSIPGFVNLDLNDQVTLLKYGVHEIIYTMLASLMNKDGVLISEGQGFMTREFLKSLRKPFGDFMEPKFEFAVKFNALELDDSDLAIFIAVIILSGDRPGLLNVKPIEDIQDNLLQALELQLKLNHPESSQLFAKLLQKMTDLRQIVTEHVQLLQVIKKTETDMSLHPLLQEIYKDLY
Summary of the method: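 Reporter activation was scored by fluorescence of cleaved LiveBLAzer B/G substrate (1 h, room temperature) in PPARg-bla HEK293H cells previously treated 17 h at 37C with DMSO-dissolved compounds.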

[5] = qHTS assay to identify small molecule antagonists of the peroxisome proliferator-activated receptor gamma (PPARg) signaling pathway - cell viability counter screen (AID 743194); also: nearly all actives have a fitted effect of over 55% in size
Summary of the method: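 Cytotoxicity counter screen in PPARg-bla HEK293H cells, same wells as reporter assay. Compounds plus 50 nM rosiglitazone (final) for 17 h at 37 C, then viability read by CellTiter-Glo luminescence.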

[6] = qHTS assay for small molecule agonists of the antioxidant response element (ARE) signaling pathway (AID 743202; active = well fitted activation curve with a large enough effect in the signal ratio in the repeat runs, not every such curve was filed as active; the % refers to the signal ratio)
Summary of the method: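 HepG2 ARE-bla reporter line, 2,000 cells/well; 5 h preincubation 37 C/5% CO2; compound (DMSO) 16 h 37 C; B/G FRET substrate 2 h RT; fluorescence intensity.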

[7] = qHTS assay for small molecule activators of the heat shock response signaling pathway - cell viability counter screen (AID 743209); also: nearly all actives have a fitted effect of over 50% in size
Summary of the method: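 Viability of HSE-bla HeLa cells is measured with CellTiter-Glo in the wells already used for the reporter read. Compound exposure lasts 5 h at 37 C, and luminescence is read after 30 min at room temperature.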

[8] = qHTS assay for small molecule activators of the heat shock response signaling pathway (AID 743210; active = well fitted activation curve with a large enough effect in the signal ratio in the repeat runs, with a control signal flat, not every such curve was filed as active; the % refers to the signal ratio;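 also: HeLa cells with beta-lactamase reporter driven by heat shock elements; series mostly up to about 63 µM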)
Summary of the method: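 Beta-lactamase reporter read-out: FRET substrate fluorescence after 2.5 h at RT, following 5 h compound treatment at 37 C of HeLa cells carrying HSE-driven bla reporter; quantitative HTS format.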

[9] = qHTS assay to identify small molecule agonists of the peroxisome proliferator-activated receptor delta (PPARd) signaling pathway - cell viability counter screen (AID 743211); also: nearly all actives have a fitted effect of over 55% in size
Summary of the method: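 Viability of GeneBLAzer PPARd UAS-bla HEK293H cells was assessed after 17 h compound incubation at 37C, using CellTiter-Glo reagent added after the reporter read and luminescence recorded 30 min later.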

[10] = target: Peroxisome proliferator-activated receptor delta (Homo sapiens) (UniProt Q03181); experiment: qHTS assay to identify small molecule agonists of the peroxisome proliferator-activated receptor delta (PPARd) signaling pathway (AID 743212; calls by dose curve)
Chain of Peroxisome proliferator-activated receptor delta (Homo sapiens) (Q03181 whole entry, looked up): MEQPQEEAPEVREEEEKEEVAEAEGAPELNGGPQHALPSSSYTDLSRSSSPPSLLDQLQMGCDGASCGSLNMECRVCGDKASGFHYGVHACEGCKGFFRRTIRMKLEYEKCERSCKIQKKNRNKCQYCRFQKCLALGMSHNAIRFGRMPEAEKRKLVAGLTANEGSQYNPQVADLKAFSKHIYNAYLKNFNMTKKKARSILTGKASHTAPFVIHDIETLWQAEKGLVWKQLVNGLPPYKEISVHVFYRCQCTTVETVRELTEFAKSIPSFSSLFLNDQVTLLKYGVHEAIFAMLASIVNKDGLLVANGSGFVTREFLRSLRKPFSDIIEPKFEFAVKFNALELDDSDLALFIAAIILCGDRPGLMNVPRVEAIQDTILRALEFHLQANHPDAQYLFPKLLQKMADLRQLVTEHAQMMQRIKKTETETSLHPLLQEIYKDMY
Summary of the method: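 Read-out: beta-lactamase FRET fluorescence after 2 h room-temperature incubation with LiveBLAzer B/G substrate. Cells were HEK293H carrying a UAS-bla reporter for PPARd, treated at 37 C with DMSO-dissolved compounds.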

[11] = qHTS assay to identify small molecule antagonists of the peroxisome proliferator-activated receptor delta (PPARd) signaling pathway - cell viability counter screen (AID 743213); also: nearly all actives have a fitted effect of over 50% in size
Summary of the method: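 CellTiter-Glo was added to PPARd-bla HEK293H wells following 17 h compound treatment in the presence of 300 nM L165041. Luminescence was recorded after 30 min at room temperature.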

[12] = target: Peroxisome proliferator-activated receptor delta (Homo sapiens) (UniProt Q03181); experiment: qHTS assay to identify small molecule antagonists of the peroxisome proliferator-activated receptor delta (PPARd) signaling pathway (AID 743215; active = well fitted inhibition curve with a large enough effect in the signal ratio in the repeat runs, not every such curve was filed as active; the % refers to the signal ratio;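 also: cells stimulated with agonist L165041 at 300 nM final during compound exposure; series mostly up to about 62 µM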)
Summary of the method: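 Plated HEK293H PPARd-bla cells rested 5 h at 37 C and 5% CO2. Compound, then agonist L165041 at 300 nM final, was added; 17 h at 37 C followed. Substrate loading, 2 h room temperature, fluorescence measured.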

[13] = qHTS assay to identify small molecule agonists of the farnesoid-X-receptor (FXR) signaling pathway - cell viability counter screen (AID 743218); also: nearly all actives have a fitted effect of over 45% in size
Summary of the method: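 Viability of FXR-bla HEK 293T cells is measured by ATP-based CellTiter-Glo luminescence following 16 h compound treatment at 37 C and a prior 2 h room-temperature beta-lactamase substrate step.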

[14] = target: Vitamin D3 receptor (Homo sapiens) (UniProt P11473); experiment: qHTS assay to identify small molecule agonists of the vitamin D receptor (VDR) signaling pathway (AID 743222; calls by dose curve)
Chain of Vitamin D3 receptor (Homo sapiens) (P11473 whole entry, looked up): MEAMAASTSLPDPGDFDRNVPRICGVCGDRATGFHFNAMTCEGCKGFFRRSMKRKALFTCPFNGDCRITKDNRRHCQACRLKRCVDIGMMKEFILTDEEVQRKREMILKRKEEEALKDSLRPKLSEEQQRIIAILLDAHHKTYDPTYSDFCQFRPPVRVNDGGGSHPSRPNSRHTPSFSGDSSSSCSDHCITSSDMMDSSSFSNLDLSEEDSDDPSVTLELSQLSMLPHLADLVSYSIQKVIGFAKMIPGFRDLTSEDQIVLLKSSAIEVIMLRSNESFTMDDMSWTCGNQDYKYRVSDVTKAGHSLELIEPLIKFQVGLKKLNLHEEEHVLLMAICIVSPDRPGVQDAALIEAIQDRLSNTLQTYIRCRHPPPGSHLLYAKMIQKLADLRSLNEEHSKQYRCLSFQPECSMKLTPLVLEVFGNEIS
Summary of the method: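 Fluorescence from cleaved LiveBLAzer B/G FRET substrate served as readout. VDR-bla cells had been treated 16 h at 37C with test compounds in DMSO, following a 4 h settling period, and substrate was loaded for 2 h at RT.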

[15] = target: Vitamin D3 receptor (Homo sapiens) (UniProt P11473); experiment: qHTS assay to identify small molecule antagonists of the vitamin D receptor (VDR) signaling pathway (AID 743223; active = well fitted inhibition curve with a large enough effect in the signal ratio in the repeat runs, not every such curve was filed as active; the % refers to the signal ratio)
Summary of the method: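 Fluorescence from LiveBLAzer B/G FRET substrate, read after 2 h at room temperature, reflects beta-lactamase reporter activity in VDR-bla cells treated 16 h at 37C with compounds and agonist 1alpha,25-dihydroxyvitamin D3 (3 nM final).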

[16] = qHTS assay to identify small molecule antagonists of the farnesoid-X-receptor (FXR) signaling pathway - cell viability counter screen (AID 743221; active = well fitted cell-killing curve with a large enough effect in the repeat runs, not every such curve was filed as active; also: nearly all actives have a fitted effect of over 50% in size)
Summary of the method: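 Quantitative HTS of the Tox21 10K library run in parallel with the beta-lactamase reporter read. HEK 293T cells carrying a UAS-driven bla reporter got compound and 50 uM CDCA (final) for 16 h; ATP-based luminescence followed.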

[17] = qHTS assay for small molecule agonists of the antioxidant response element (ARE) signaling pathway - cell viability counter screen (AID 743203; calls by dose curve; also: nearly all actives have a fitted effect of over 55% in size)
Summary of the method: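 Viability counter screen: stably transfected ARE-bla HepG2 line, 16 hrs compound exposure at 37C/5% CO2, ATP-based CellTiter-Glo luminescence measured in the reporter wells.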

[18] = target: Bile acid receptor (Homo sapiens) (UniProt Q96RI1); experiment: qHTS assay to identify small molecule antagonists of the farnesoid-X-receptor (FXR) signaling pathway (AID 743217; active = well fitted inhibition curve with a large enough effect in the signal ratio in the repeat runs, not every such curve was filed as active; the % refers to the signal ratio)
Chain of Bile acid receptor (Homo sapiens) (Q96RI1 whole entry, looked up): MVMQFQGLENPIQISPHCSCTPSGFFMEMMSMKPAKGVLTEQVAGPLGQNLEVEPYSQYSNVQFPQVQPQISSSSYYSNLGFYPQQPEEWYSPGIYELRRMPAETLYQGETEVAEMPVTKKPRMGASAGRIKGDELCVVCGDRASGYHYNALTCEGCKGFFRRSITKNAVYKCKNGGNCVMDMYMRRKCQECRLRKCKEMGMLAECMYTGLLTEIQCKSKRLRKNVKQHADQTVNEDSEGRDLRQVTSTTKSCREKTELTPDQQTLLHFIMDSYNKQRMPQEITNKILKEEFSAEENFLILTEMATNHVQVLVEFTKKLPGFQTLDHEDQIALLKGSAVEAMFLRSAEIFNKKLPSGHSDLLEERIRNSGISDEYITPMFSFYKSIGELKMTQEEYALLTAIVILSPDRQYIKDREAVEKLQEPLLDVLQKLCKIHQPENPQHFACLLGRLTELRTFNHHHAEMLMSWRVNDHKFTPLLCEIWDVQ
Summary of the method: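 Screen of the Tox21 10K library in quantitative HTS format using FXR-UAS-bla HEK 293T reporter cells. Agonist chenodeoxycholic acid, 50 uM final, added with compounds; 16 h incubation at 37 °C; beta-lactamase FRET fluorescence measured.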

[19] = target: Bile acid receptor (Homo sapiens) (UniProt Q96RI1); experiment: qHTS assay to identify small molecule agonists of the farnesoid-X-receptor (FXR) signaling pathway (AID 743220; active = well fitted activation curve with a large enough effect in the signal ratio in the repeat runs, not every such curve was filed as active; the % refers to the signal ratio)
Summary of the method: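 FXR-UAS-bla HEK 293T cells carrying a UAS-driven beta-lactamase reporter were plated for 5 h at 37C/5% CO2, then exposed to DMSO-dissolved Tox21 10K compounds for 16 h at 37C. A LiveBLAzer B/G FRET substrate was loaded for 2 h at room temperature before fluorescence reading.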

Measured: Potency

CC(O)COC(C)(C)C (centres undefined)
not listed: [16] | [17] | [18] | [19]
inactive: all other assays above

C/C=C(\C)C(C)=O
not listed: [14] | [15] | [17] | [18] | [19]
inactive: all other assays above

CC1=C(C(=O)O)N2C(=O)[C@@H](NC(=O)[C@H](N)C3=CCC=CC3)[C@H]2SC1
not listed: [8] | [13] | [15] | [18] | [19]
inactive: all other assays above

CC(C)[C@H]1CC[C@H](C)C[C@@H]1O
not listed: [8] | [12]
inactive: all other assays above

COC(=O)c1ccccc1C(=O)O
not listed: [11] | [17] | [18] | [19]
inactive: all other assays above

CC(C)=CCC[C@@](C)(O)[C@H]1CC=C(C)CC1
not listed: [8] | [16] | [18] | [19]
inactive: all other assays above

CC(C)OC(=O)CCC(=O)OC(C)C
not listed: [6] | [17]
inactive: all other assays above

CCCCCC(C)O (centres undefined)
not listed: [17] | [18] | [19]
inactive: all other assays above

C=CCCCCCCCCC(=O)OCCCC
not listed: [6] | [8]
inactive: all other assays above

O=C1CCCCO1
not listed: [8] | [13] | [18] | [19]
inactive: all other assays above

CC(=O)OCC(=O)Nc1cc(C#N)cc(NC(=O)COC(C)=O)c1Cl
not listed: [10] | [11] | [12] | [17] | [18] | [19]
inactive: all other assays above

C=CCN1C[C@H](C(=O)N(CCCN(C)C)C(=O)NCC)C[C@@H]2c3cccc4[nH]cc(c34)C[C@H]21
not listed: [9] | [11] | [18] | [19]
inactive: all other assays above

CCCSSCCC
not listed: [17] | [18] | [19]
inactive: all other assays above

Reference: PubChem BioAssay (Tox21)
